From PubChem BioAssay (Tox21)
Records with an inconclusive call do not appear. Activity calls are given as the source filed them. Calls come from the whole dose curve; as a rule, active = well fitted curve in the direction sought with a large enough effect in the repeat runs; inconclusive = weak or mixed curves; inactive = no such curve, though single readings can be large; an effect the other way counts as inactive or inconclusive.

Assays:
[1] = A CellTox Green Cytotoxicity Assay to monitor cytotoxicity in HEK293 cells - 40 hour (AID 1224871); note: nearly all actives have a fitted effect of over 45% in size
Summary of the method: (§1)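 Seeding of HEK293 cells together with cytotoxicity dye preceded a 5 h incubation at 37 C/5% CO2. Test compounds in DMSO were then added and fluorescence monitored across 40 h.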

[2] = qHTS RealTime-Glo MT Cell Viability Assay in HEK293 cells - 16 hour (AID 1224872); note: nearly all actives have a fitted effect of over 50% in size; note: potency is the fitted concentration of half-maximal effect
Summary of the method: (§2)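 Reads taken at 0, 8, 16, 24, 32 and 40 h from the same wells. HEK293 cells (600/well) carried RealTime-Glo reagents from seeding, with compound added after a 5 h settle at 37 C.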

[3] = qHTS RealTime-Glo MT Cell Viability Assay in HepG2 cells - 8 hour (AID 1224873); note: nearly all actives have a fitted effect of over 55% in size
Summary of the method: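 HepG2 cells mixed with RealTime-Glo MT reagents (NanoLuc plus cell-permeant prosubstrate) were seeded at 600 cells/well, incubated 5 h at 37 C/5% CO2, then pinned with compounds in DMSO; nonlytic luminescence tracked viability during 40 h treatment.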

[4] = qHTS RealTime-Glo MT Cell Viability Assay in HEK293 cells - 40 hour (AID 1224874); details: RealTime-Glo luminescence; max response: hits give low values; note: nearly all actives have a fitted effect of over 50% in size; note: potency is the fitted concentration of half-maximal effect
Summary of the method: (§3)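 Tox21 screen in HEK293 using RealTime-Glo MT chemistry, with cells and reagent co-dispensed. Luminescence proportional to viable cell number was captured at intervals during 40 h compound exposure at 37 C.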

[5] = A CellTox Green Cytotoxicity Assay to monitor cytotoxicity in HEK293 cells - 24 hour (AID 1224875); note: series mostly up to about 77 µM; nearly all actives have a fitted effect of over 45% in size
Summary of the method: as §1

[6] = A CellTox Green Cytotoxicity Assay to monitor cytotoxicity in HepG2 cells - 16 hour (AID 1224876); note: nearly all actives have a fitted effect of over 45% in size
Summary of the method: (§4)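 Nonlytic assay: viable cells exclude the dye, so fluorescence scales with cell death. HepG2 at 600 cells/well, compounds added after 5 h, signal read across 40 h.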

[7] = qHTS RealTime-Glo MT Cell Viability Assay in HepG2 cells - 32 hour (AID 1224877); note: nearly all actives have a fitted effect of over 55% in size
Summary of the method: (§5)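 HepG2 suspension premixed with RealTime-Glo reagents is plated at 600 cells per well and left 5 h at 37 C/5% CO2. Compounds in DMSO then go in, and bioluminescence reflecting viable cell number is recorded over 40 h.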

[8] = A CellTox Green Cytotoxicity Assay to monitor cytotoxicity in HepG2 cells - 24 hour (AID 1224878); note: nearly all actives have a fitted effect of over 45% in size
Summary of the method: as §4

[9] = A CellTox Green Cytotoxicity Assay to monitor cytotoxicity in HepG2 cells - 40 hour (AID 1224879); note: nearly all actives have a fitted effect of over 40% in size
Summary of the method: as §4

[10] = qHTS RealTime-Glo MT Cell Viability Assay in HEK293 cells - 0 hour (AID 1224880)
Summary of the method: as §3

[11] = A CellTox Green Cytotoxicity Assay to monitor cytotoxicity in HEK293 cells - 32 hour (AID 1224881); note: nearly all actives have a fitted effect of over 40% in size
Summary of the method: as §1

[12] = A CellTox Green Cytotoxicity Assay to monitor cytotoxicity in HepG2 cells - 0 hour (AID 1224882); note: nearly all actives have a fitted effect of over 35% in size; note: potency is the fitted concentration of half-maximal effect
Summary of the method: as §4

[13] = A CellTox Green Cytotoxicity Assay to monitor cytotoxicity in HEK293 cells - 8 hour (AID 1224884); note: nearly all actives have a fitted effect of over 35% in size
Summary of the method: as §1

[14] = qHTS RealTime-Glo MT Cell Viability Assay in HepG2 cells - 16 hour (AID 1224885); note: nearly all actives have a fitted effect of over 50% in size
Summary of the method: as §5

[15] = qHTS RealTime-Glo MT Cell Viability Assay in HEK293 cells - 24 hour (AID 1224886); note: nearly all actives have a fitted effect of over 50% in size; note: potency is the fitted concentration of half-maximal effect
Summary of the method: as §2

[16] = qHTS RealTime-Glo MT Cell Viability Assay in HEK293 cells - 8 hour (AID 1224887); note: nearly all actives have a fitted effect of over 50% in size; note: potency is the fitted concentration of half-maximal effect
Summary of the method: as §3

[17] = A CellTox Green Cytotoxicity Assay to monitor cytotoxicity in HEK293 cells - 16 hour (AID 1224888); note: nearly all actives have a fitted effect of over 35% in size
Summary of the method: as §1

[18] = qHTS RealTime-Glo MT Cell Viability Assay in HepG2 cells - 0 hour (AID 1224889); note: nearly all actives have a fitted effect of over 50% in size
Summary of the method: as §5

[19] = A CellTox Green Cytotoxicity Assay to monitor cytotoxicity in HepG2 cells - 8 hour (AID 1224890); note: nearly all actives have a fitted effect of over 45% in size
Summary of the method: as §4

[20] = A CellTox Green Cytotoxicity Assay to monitor cytotoxicity in HepG2 cells - 32 hour (AID 1224883); note: nearly all actives have a fitted effect of over 50% in size
Summary of the method: as §4
% is set by controls: 0 for no effect and ±100 for the full control effect.

CCCCC#N
inactive: Potency [1] | Potency [2] | Potency [3] | max response [4] -2.33% | Potency [5] | Potency [6] | Potency [7] | Potency [8] | Potency [9] | outcome [10] | Potency [11] | Potency [12] | Potency [13] | Potency [14] | Potency [15] | Potency [16] | Potency [17] | outcome [18] | Potency [19]

CCC[N+](CCC)(CCC)CCC
inactive: Potency [1] | Potency [2] | Potency [3] | max response [4] 6.01% | Potency [5] | Potency [6] | Potency [7] | Potency [9] | outcome [10] | Potency [11] | Potency [12] | Potency [20] | Potency [13] | Potency [14] | Potency [15] | Potency [17] | outcome [18] | Potency [19]

C=C(Cl)Cl
inactive: Potency [1] | Potency [2] | Potency [3] | max response [4] 8.47% | Potency [5] | Potency [6] | Potency [7] | Potency [8] | Potency [9] | outcome [10] | Potency [11] | Potency [12] | Potency [13] | Potency [14] | Potency [15] | Potency [16] | Potency [17] | outcome [18] | Potency [19]

CCOP(=S)(OCC)SCSc1cc(Cl)ccc1Cl
inactive: Potency [1] | Potency [2] | Potency [3] | max response [4] 0.23% | Potency [5] | Potency [6] | Potency [7] | Potency [8] | Potency [9] | outcome [10] | Potency [11] | Potency [12] | Potency [13] | Potency [14] | Potency [15] | Potency [17] | Potency [19]

CNC(=O)Oc1cccc(N=CN(C)C)c1
inactive: Potency [1] | Potency [2] | Potency [3] | max response [4] 7.04% | Potency [5] | Potency [6] | Potency [7] | Potency [8] | Potency [9] | outcome [10] | Potency [11] | Potency [12] | Potency [13] | Potency [14] | Potency [15] | Potency [17] | outcome [18] | Potency [19]

COc1cc(C[C@@H](C)N)c(OC)cc1Br
inactive: Potency [1] | Potency [2] | Potency [3] | max response [4] -17.7% | Potency [5] | Potency [6] | Potency [7] | Potency [8] | outcome [10] | Potency [11] | Potency [12] | Potency [13] | Potency [14] | Potency [15] | Potency [17] | Potency [19]

N#CC(C#N)=Cc1ccc(O)c(O)c1
active: Potency [12] 23.9 µM
inactive: Potency [1] | Potency [2] | Potency [3] | max response [4] -6.83% | Potency [5] | Potency [6] | Potency [7] | Potency [8] | Potency [9] | Potency [11] | Potency [20] | Potency [13] | Potency [14] | Potency [15] | Potency [16] | Potency [17] | outcome [18] | Potency [19]

CCCCCCCCP(=O)(O)O
inactive: Potency [1] | Potency [2] | Potency [3] | max response [4] -9.79% | Potency [5] | Potency [6] | Potency [7] | Potency [8] | Potency [9] | outcome [10] | Potency [11] | Potency [12] | Potency [13] | Potency [14] | Potency [15] | Potency [16] | Potency [17] | outcome [18]

Clc1ccccc1
inactive: Potency [1] | Potency [2] | Potency [3] | max response [4] -1.5% | Potency [5] | Potency [6] | Potency [7] | Potency [8] | Potency [9] | outcome [10] | Potency [11] | Potency [12] | Potency [20] | Potency [13] | Potency [14] | Potency [16] | Potency [17] | Potency [19]

Cc1nnc(-c2ccccc2)c(=O)n1N
inactive: Potency [1] | Potency [2] | Potency [3] | max response [4] -13.2% | Potency [5] | Potency [6] | Potency [7] | Potency [8] | Potency [9] | outcome [10] | Potency [11] | Potency [12] | Potency [13] | Potency [14] | Potency [15] | Potency [16] | Potency [17] | outcome [18] | Potency [19]

CC(C)(c1ccccc1)c1cc(-n2nc3ccccc3n2)c(O)c(C(C)(C)c2ccccc2)c1
inactive: Potency [1] | Potency [2] | Potency [3] | max response [4] 12.9% | Potency [5] | Potency [6] | Potency [7] | Potency [8] | Potency [9] | outcome [10] | Potency [11] | Potency [12] | Potency [20] | Potency [13] | Potency [14] | Potency [16] | Potency [17] | Potency [19]

CCOP(=O)(O)C(N)=O
inactive: Potency [1] | Potency [2] | Potency [3] | max response [4] 20.4% | Potency [5] | Potency [6] | Potency [7] | Potency [8] | Potency [9] | outcome [10] | Potency [11] | Potency [12] | Potency [13] | Potency [14] | Potency [17] | outcome [18] | Potency [19]

C=CC(=O)OCC
inactive: Potency [1] | Potency [2] | Potency [3] | max response [4] -11.3% | Potency [5] | Potency [6] | Potency [7] | Potency [8] | Potency [9] | outcome [10] | Potency [11] | Potency [12] | Potency [20] | Potency [13] | Potency [14] | Potency [16] | Potency [17] | Potency [19]

C[N+](C)(C)CC1CO1 (centres undefined)
inactive: Potency [1] | Potency [2] | Potency [3] | max response [4] 5.73% | Potency [5] | Potency [6] | Potency [7] | Potency [8] | Potency [9] | outcome [10] | Potency [11] | Potency [12] | Potency [13] | Potency [14] | Potency [15] | Potency [16] | Potency [17] | outcome [18] | Potency [19]

CCCCCl
inactive: Potency [1] | Potency [2] | Potency [3] | max response [4] 1.53% | Potency [5] | Potency [6] | Potency [7] | Potency [8] | Potency [9] | outcome [10] | Potency [11] | Potency [12] | Potency [13] | Potency [14] | Potency [15] | Potency [16] | Potency [17] | outcome [18] | Potency [19]

CCOP(=S)(S)OCC
inactive: Potency [1] | Potency [2] | Potency [3] | max response [4] 2.46% | Potency [5] | Potency [6] | Potency [7] | Potency [8] | Potency [9] | outcome [10] | Potency [11] | Potency [12] | Potency [20] | Potency [13] | Potency [14] | Potency [16] | Potency [17] | outcome [18] | Potency [19]

CN1CC[C@]23c4c5ccc(O)c4O[C@H]2[C@@H](O)CC[C@H]3[C@H]1C5
inactive: Potency [1] | Potency [2] | Potency [3] | max response [4] -1.3% | Potency [5] | Potency [6] | Potency [7] | Potency [8] | Potency [9] | outcome [10] | Potency [11] | Potency [12] | Potency [20] | Potency [13] | Potency [14] | Potency [17] | outcome [18] | Potency [19]

CC(C)(C)NCC(O)c1ccccc1Cl (centres undefined)
inactive: Potency [1] | Potency [2] | Potency [3] | max response [4] 4.08% | Potency [5] | Potency [6] | Potency [7] | Potency [8] | Potency [9] | outcome [10] | Potency [11] | Potency [12] | Potency [13] | Potency [14] | Potency [15] | Potency [16] | Potency [17] | outcome [18]

CCCN(CCC)C(=O)Cc1c(-c2ccc(Cl)cc2)nc2ccc(Cl)cn12
active: Potency [2] 5.35 µM | Potency [4] 5.35 µM | Potency [15] 5.35 µM | Potency [16] 5.35 µM
inactive: Potency [1] | Potency [3] | Potency [5] | Potency [6] | Potency [7] | Potency [8] | outcome [10] | Potency [11] | Potency [12] | Potency [13] | Potency [14] | Potency [17] | outcome [18] | Potency [19]

CCCCOC(=O)CCC(=O)OCCCC
inactive: Potency [1] | Potency [2] | Potency [3] | max response [4] 3.34% | Potency [5] | Potency [6] | Potency [7] | outcome [10] | Potency [11] | Potency [12] | Potency [13] | Potency [14] | Potency [15] | Potency [16] | Potency [17] | outcome [18] | Potency [19]

COC1=CC(=O)O[C@@H](/C=C/c2ccc3c(c2)OCO3)C1
inactive: Potency [1] | Potency [2] | Potency [3] | Potency [5] | Potency [6] | Potency [7] | Potency [8] | Potency [9] | outcome [10] | Potency [11] | Potency [12] | Potency [20] | Potency [13] | Potency [14] | Potency [15] | Potency [16] | Potency [17] | outcome [18] | Potency [19]

O=CC=O
inactive: Potency [1] | Potency [2] | max response [4] 2.31% | Potency [5] | Potency [6] | Potency [7] | Potency [8] | Potency [9] | outcome [10] | Potency [11] | Potency [12] | Potency [20] | Potency [14] | Potency [15] | Potency [16] | Potency [17] | outcome [18] | Potency [19]
